# In PubChem BioAssay (EPA / NIEHS):
# Records with an inconclusive call do not appear. Active and inactive are the calls of the source. The calls were made as follows: active = hit-call score of the fitted dose curve at least 0.9, where 1 is the maximum; inconclusive = response in the unintended direction; inactive = score below 0.9.
# Read-out: xenobiotic metabolism (CYP1A1), CYP1A1 (gene 1543)
# Experiment: CLD_CYP1A1_24hr: CellzDirect (CLD) Gene Expression Assay for xenobiotic metabolism (CYP1A1) at 24 hours (AID 2283673)
# Experimental: CLD_24hr is a cell-based, multiplexed-readout assay that uses hepatocyte, a human liver primary cell, with measurements taken at 24 hours after chemical dosing in a 96-well plate.CLD_CYP1A1_24hr is one of 16 assay component(s) measured or calculated from the CLD_24hr assay. It is designed to make measurements of mRNA induction, a form of inducible reporter, as detected with chemiluminescence signals by Quantitative Nuclease Protection Assay (qNPA) technology.Data from the assay component CLD_CYP1A1_24hr was analyzed at the endpoint, CLD_CYP1A1_24hr, in the positive analysis fitting direction relative to DMSO as the negative control and baseline of activity. Using a type of inducible reporter, gain-of-signal activity can be used to understand changes in the reporter gene as they relate to the gene CYP1A1. Furthermore, this assay endpoint can be referred to as a primary readout. To generalize the intended target to other relatable targets, this assay endpoint is annotated to the cyp intended target family, where subfamily is xenobiotic metabolism.
# Human hepatocyte cultures were treated daily for two consecutive days with fresh dosing solutions containing appropriate concentrations of the 320 ToxCast chemicals (chemical identities were blinded to CellzDirect and other ToxCast collaborators), vehicle control (0.2% DMSO), and positive control inducers as summarized in Table 1. Due to the large number of treatment groups and chemicals examined, the ToxCast chemicals were divided into two groups (spanning two independent cultures of hepatocytes from separate donor preparations (Hu778: ToxCast plates 1 and 2; Hu776: ToxCast plates 3 and 4). Each preparation of human hepatocyte cultures was treated with respective vehicle control, medium only control, set of six positive controls/reference chemicals for the five hepatic receptor pathways, and a subset of eight of the ToxCast chemicals (indoxacarb, pyrithiobac-sodium, norflurazon, cyhalofop-butyl, methomyl, thiram, acetochlor, and propiconazole). These replicate data, coupled with internal replicates designed within the blinded ToxCast chemical library, provided additional data to evaluate interindividual differences between hepatocyte preparations and their potential impact on chemical profiles.Cell morphology and integrity were evaluated using phase-contrast microscopy as an indicator of hepatocyte cell health (Tyson & Green, 1987). Cultures for each treatment group (i.e., media, vehicle [0.2% DMSO], positive control inducers [multiple concentrations], and the ToxCast chemicals [multiple concentrations]) were observed and cell morphology was assessed relative to vehicle control cultures at each harvest time point (0, 6, 24, or 48 h). […] Images were evaluated at the conclusion of the study to assess changes in cell integrity and account for the effects of chemical exposure on uncharacteristic changes in concentration-dependent gene expression profiles. The results from these determinations of apparent cytotoxicity were annotated (yes/no) alongside the corresponding qNPA data for reference.At the conclusion of each treatment period, hepatocyte cultures (96-well) were washed with 1 volume of HBSS, lysed by addition of 25 ul ArrayPlate lysis buffer (HTG, Tucson, AZ), and 70 ul/well of Denaturation Oil, denatured by incubation at 95C for 10 min, and frozen at approximately -70C until analysis by nuclease protection assay (qNPA) (Roberts et al., 2007). For qNPA analysis, cell lysates were thawed at 50C for approximately 30 min, qNPA probes were added, and samples were incubated at 95C for 10 min to begin the detection process by denaturing the target RNA, dissociating the duplexes and secondary structure hybridization. At the conclusion of the hybridization period, S1 nuclease reagent was added to each sample to digest all nonprotected nucleotides at 50C for 60-90 min. […]
SMILES,outcome,AC50
OCCOc1ccccc1,inactive,
CC(C)(C)C(O)/C(=C\c1ccc(Cl)cc1Cl)n1cncn1 (stereo not given),,6.46 µM (active)
COP(=S)(OC)Oc1ccc([N+](=O)[O-])cc1,,4.2 µM (active)
CNC(=O)/C=C(\C)OP(=O)(OC)OC,inactive,
CCOCN(C(=O)CCl)c1c(C)cccc1CC,,1.99 µM (active)
Clc1ccccc1-c1nnc(-c2ccccc2Cl)nn1,,5.94 µM (active)
CNC(=O)CSP(=S)(OC)OC,inactive,
CCS(=O)(=O)c1cccnc1S(=O)(=O)NC(=O)Nc1nc(OC)cc(OC)n1,,1.9 µM (active)
Oc1cc(Cl)ccc1Oc1ccc(Cl)cc1Cl,inactive,
CC(C)(C)C(O)C(Oc1ccc(Cl)cc1)n1cncn1 (stereo not given),,2.22 µM (active)
C[C@H]1[C@H](c2ccc(Cl)cc2)SC(=O)N1C(=O)NC1CCCCC1,,3.97 µM (active)
COC(=O)c1ccccc1CS(=O)(=O)NC(=O)Nc1nc(OC)cc(OC)n1,,32.4 µM (active)
CCC(C)Nc1c([N+](=O)[O-])cc(C(C)(C)C)cc1[N+](=O)[O-] (stereo not given),inactive,
O=C1c2ccccc2C(=O)N1SC(Cl)(Cl)Cl,inactive,
O=C(O)C(F)(F)C(F)(F)C(F)(F)C(F)(F)C(F)(F)C(F)(F)C(F)(F)F,inactive,
O=S(=O)(O)C(F)(F)C(F)(F)C(F)(F)C(F)(F)C(F)(F)C(F)(F)C(F)(F)C(F)(F)F,inactive,
CCN(CC)C(=O)SCc1ccc(Cl)cc1,inactive,
O=C(Nc1ccccc1)Nc1cnns1,,2 µM (active)
O=S1OCC2C(CO1)C1(Cl)C(Cl)=C(Cl)C2(Cl)C1(Cl)Cl (stereo not given),inactive,
CCCN(CCC)c1c([N+](=O)[O-])cc(C(F)(F)F)cc1[N+](=O)[O-],,8.5 µM (active)

SMILES,outcome,AC50
O=C(O)COc1ccc(Cl)cc1Cl,inactive,
CCOC1Oc2ccc(OS(C)(=O)=O)cc2C1(C)C (stereo not given),inactive,
O=[N+]([O-])c1c(Cl)c(Cl)c(Cl)c(Cl)c1Cl,,20 µM (active)
CCC(C)(C)C(=O)OC1=C(c2ccc(Cl)cc2Cl)C(=O)OC12CCCCC2,inactive,
CN1CSC(=S)N(C)C1,,3.9 µM (active)
COP(=S)(OC)Oc1ccc(SC)c(C)c1,,20 µM (active)
CC(C)N(C(=O)COc1nnc(C(F)(F)F)s1)c1ccc(F)cc1,inactive,
COc1cc(OC)nc(NC(=O)NS(=O)(=O)c2cc(NC=O)ccc2C(=O)N(C)C)n1,inactive,
CCCN(CCOc1c(Cl)cc(Cl)cc1Cl)C(=O)n1ccnc1,,1.89 µM (active)
CC1(C)C(C=C(Cl)Cl)C1C(=O)OC(C#N)c1ccc(F)c(Oc2ccccc2)c1 (stereo not given),inactive,
CCOc1nc(NC)nc(NC(=O)NS(=O)(=O)c2ccccc2C(=O)OC)n1,,7.53 µM (active)
O=[N+]([O-])/N=C1\NCCN1Cc1ccc(Cl)nc1,inactive,
CC(C)OC(=O)Nc1cccc(Cl)c1,,5.63 µM (active)
CCc1ccc(C(=O)NN(C(=O)c2cc(C)cc(C)c2)C(C)(C)C)cc1,,9.97 µM (active)
CC1(c2ccc(Oc3ccccc3)cc2)OC(=O)N(Nc2ccccc2)C1=O (stereo not given),,3.89 µM (active)
COP(=O)(OC)OC=C(Cl)Cl,inactive,
CC[C@H](C)[C@H]1O[C@]2(C=C[C@@H]1C)C[C@@H]1C[C@@H](C/C=C(\C)[C@@H](O[C@H]3C[C@H](OC)[C@@H](O[C@H]4C[C@H](OC)[C@@H](O)[C@H](C)O4)[C@H](C)O3)[C@@H](C)/C=C/C=C3\CO[C@@H]4[C@H](O)C(C)=C[C@@H](C(=O)O1)[C@]34O)O2 (tested in a mixture with another compound),,35.2 µM (active)
CNC(=O)Oc1ccccc1OC(C)C,inactive,
CCC(C)(NC(=O)c1cc(Cl)c(C)c(Cl)c1)C(=O)CCl (stereo not given),inactive,
Cc1[nH]c(=O)n(C(C)(C)C)c(=O)c1Cl,,7.51 µM (active)
